Experimental findings from PubChem BioAssay (Tox21) are described below.

Several values for one entry are separate records, joined by “and”; a condition that tells them apart may be missing. Equal entries are not always repeated. Inconclusive results are not listed. A structure can be active in one record and inactive in another. Activity calls are given as the source filed them. Calls follow the shape of the dose curve; as a rule, active = well fitted inhibition curve with a large enough effect in the repeat runs; inconclusive = weak or mixed curves; inactive = no such curve, though single readings can be large or run the other way.
% is scaled to controls: 0 for no effect and ±100 for the full control effect; potency is read from the fitted curve at half-maximal effect.

The test deals with Estrogen receptor (Homo sapiens) (UniProt P03372). The test can be described thus: qHTS assay to identify small molecule antagonists of the estrogen receptor alpha (ER-alpha) signaling pathway using the BG1 cell line in the presence of 0.1 nM 17-beta-estradiol (AID 1259244). Also: nearly all actives have a fitted effect of over 50% in size. The following applies: VM7Luc4E2 (BG1) ERE-luciferase, antagonist mode, 0.1 nM E2, 22 h; series mostly up to 92.4 µM; activity change, negative = inhibition: at the top concentration. The source says: National Center for Advancing Translational Sciences [NCATS]
Sequence of Estrogen receptor (Homo sapiens) (P03372 whole entry, looked up): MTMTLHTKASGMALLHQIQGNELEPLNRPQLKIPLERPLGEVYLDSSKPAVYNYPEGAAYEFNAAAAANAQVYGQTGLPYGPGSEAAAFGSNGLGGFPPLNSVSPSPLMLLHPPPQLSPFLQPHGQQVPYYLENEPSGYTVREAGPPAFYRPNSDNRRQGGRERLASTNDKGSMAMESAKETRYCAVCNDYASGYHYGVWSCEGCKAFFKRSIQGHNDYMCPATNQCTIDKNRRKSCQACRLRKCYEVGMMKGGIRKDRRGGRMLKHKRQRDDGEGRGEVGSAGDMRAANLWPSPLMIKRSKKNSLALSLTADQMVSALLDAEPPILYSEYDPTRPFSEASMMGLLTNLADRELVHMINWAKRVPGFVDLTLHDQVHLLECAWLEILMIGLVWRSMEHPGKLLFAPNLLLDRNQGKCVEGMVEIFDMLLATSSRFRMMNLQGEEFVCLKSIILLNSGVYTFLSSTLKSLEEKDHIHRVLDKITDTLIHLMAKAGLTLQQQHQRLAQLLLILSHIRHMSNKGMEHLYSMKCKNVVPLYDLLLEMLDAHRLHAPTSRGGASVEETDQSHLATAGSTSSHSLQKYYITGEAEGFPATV
NIH Chemical Genomics Center [NCGC]
U.S. Environmental Protection Agency [EPA]
National Institutes of Environmental Health Sciences [NIEHS]
National Toxicology Program [NTP]
U.S. Food and Drug Administration [FDA]
Estrogen receptor (ER), a member of the nuclear hormone receptor plays an important role in development, metabolic homeostasis and reproduction. Two subtypes of ER, ER-alpha and ER-beta, have similar expression patterns with some uniqueness in both types. Endocrine disrupting chemicals (EDCs) and their interactions with steroid hormone receptors like ER causes disruption of normal endocrine function. Therefore, it is important to understand the effect of environmental chemicals in ER signaling pathway. For identifying ER antagonists, VM7Luc4E2 cell line was used to screen against Tox21 compound libraries.
VM7Luc4E2 cell line (provided by Denison MS, University of California) endogenously express full-length ER-alpha and is stably transfected with a plasmid containing four estrogen responsive elements (ERE) upstream of a luciferase reporter gene. The current screening for identification of ER-alpha inhibitors against Tox21 compound libraries used lower concentration (0.1 nM) of 17beta-Estradiol as a stimulator.
Tox21 Assay Protocol Summary:
VM7Luc4E2 cells were cultured in phenol red free assay medium containing 10% charcoal stripped FBS for 5 days prior to the assay. The cells were dispensed at 4,000 cells/well in 4 uL of assay medium into white wall/solid-bottom 1536-well plates (Corning Life Sciences, Corning, NY) using a Multidrop Combi (ThermoFisher Scientific, Waltham, MA) dispenser. After the assay plates were incubated at 37C and 5% CO2 for 24 hr, 23 nL of compounds dissolved in DMSO, positive controls or DMSO only was transferred to the assay plates by a Pintool station (Kalypsys, San Diego, CA). The transfer of compounds was followed by the addition of 1 uL of 0.1 nM (final concentration) agonist (17beta-Estradiol)/assay medium using a Flying Reagent Dispenser (FRD, Aurora Discovery, San Diego, CA). The plates were incubated at 37C and 5% CO2 for 22 hr. For luciferase reporter gene assay, 4 uL of ONE-Glo reagent (Promega Corporation, Madison, WI) was added to each well using the FRD and after 30 min incubation at room temperature luminescence intensity was measured using ViewLux plate reader (PerkinElmer, Shelton, CT).
For orientation: qHTS replaces the single test concentration by a dilution series.
For `Brc1ccc(Oc2ccc(Br)cc2Br)c(Br)c1`, the “activity change, negative = inhibition” value was -2.43% (inactive).
Turning to `O=C1C(Cl)=C(Cl)C(=O)C(Cl)=C1Cl`, the Potency entry is “inactive”.
Regarding `CC(Cc1ccc(O)cc1)NCC(O)c1cc(O)cc(O)c1` (stereo not given), the “activity change, negative = inhibition” value was 3.93% [at 42.5 µM] (inactive).
Same read-out and setting: with `C=CCOC(=O)c1ccccc1N` the figure was -17.9% (inactive); with `S=C=Nc1ccccc1`, -13.3% (inactive).
Take `COc1c2c(cc3c1OCO3)CCN(C)C2`: the “activity change, negative = inhibition” value is -6.53% [at 42.5 µM] (inactive).
For `CCC[CH2][Sn]([CH2]CCC)([O]C(C)=O)[O]C(C)=O`, the Potency was 617 nM (active).
`S=C=NCCc1ccccc1`: the “activity change, negative = inhibition” value was 96.6% (inactive).
Turning to `CC(C)c1c(CN(C)C(C)Cc2ccccc2)n(C)n(-c2ccccc2)c1=O` (stereo not given), the “activity change, negative = inhibition” value was -11% [at 42.5 µM] (inactive).
As to `Cc1ccc2cc3c(ccc4ccccc43)c3c2c1CC3`, the Potency is 546 nM (active).
Turning to `N#CC(C#N)=NNc1cccc(Cl)c1`, the Potency was 1090 nM (active).
Turning to `CCOC(=O)Cc1ccccc1`, the “activity change, negative = inhibition” value is 4.17% (inactive).
Same read-out and setting: with `Cc1cnc2c(C(=O)O)c(Cl)ccc2c1` the figure was 10.2% (inactive); with `CC(=O)C(Cl)C(=O)N(C)C` (stereo not given), 39.8% (inactive).
Take `O=C(O)CCCCCCNC1c2ccccc2CCc2ccccc21`: the “activity change, negative = inhibition” value is -22.6% [at 42.5 µM] (inactive).
Same read-out and setting: with `ClCBr` the figure was 8% (inactive).
Take `CNC(=O)CSP(=O)(OC)OC`: the “activity change, negative = inhibition” value was 14.3% (inactive).
The same measure, in the same setting: the figure for `O=P(Cl)(Cl)Cl` is 15.8% (inactive); for `CC(=O)[O][Pb]([c]1ccccc1)([c]1ccccc1)[c]1ccccc1` it is -109% (inactive); for `Clc1ccc(C2(Cn3cncn3)OCCO2)c(Cl)c1` it is -18.1% (inactive).
The same measure, in the same setting: the figure for `NC1CCC(CC2CCC(N)CC2)CC1` (stereo not given) is 0% (inactive); for `CC1=C2C[C@H]3[C@@H](CC=C4C[C@@H](O)CC[C@@]43C)[C@@H]2CC[C@]12O[C@@H]1C[C@H](C)CN[C@H]1[C@H]2C` it is 2.33% [at 42.5 µM] (inactive).
Same read-out and setting: with `CC(C)Br` the figure was -1.34% (inactive); with `N#CSCc1ccccc1`, -17% (inactive); with `c1csc(-c2ccc(-c3cccs3)s2)c1`, -5.68% (inactive).
Consider `O=S(=O)(O)F`, for which the “activity change, negative = inhibition” value is 0.71% (inactive).
Same read-out and setting: the figure for `C=CCBr` is 24% (inactive); for `COc1nc(C)nc(NC(=O)NS(=O)(=O)c2ccccc2Cl)n1` it is 12.9% (inactive); for `O=C(Cl)c1ccccc1F` it is 0% (inactive).
As to `CCCCCCCCCCCCCCn1cc[n+](C)c1`, the Potency was 612 nM (active) and 761 nM (active) and inactive.
With `CC(Cc1ccc2c(c1)OCO2)NO` (stereo not given), the “activity change, negative = inhibition” value is -2.31% (inactive).
On the same count and under the same terms, the figure for `Nc1ccc(Cl)cc1C(=O)c1ccccc1F` is -16.6% [at 42.5 µM] (inactive); for `ClSC(Cl)(Cl)Cl` it is 10.8% (inactive).
`[F][Sn]([c]1ccccc1)([c]1ccccc1)[c]1ccccc1`: the Potency is 2730 nM (active).
The same measure, in the same setting: with `C[C@]12C/C(=C/O)C(=O)C[C@@H]1CC[C@@H]1[C@@H]2CC[C@@]2(C)[C@H]1CC[C@]2(C)O` the entry was “inactive”.
For `CN/C(=N\[N+](=O)[O-])NCc1cnc(Cl)s1`, the “activity change, negative = inhibition” value was -0.202% (inactive).
The same measure, in the same setting: with `CCCCCCCc1ccc(O)cc1` the figure was -21% (inactive).
On the same count and under the same terms, with `N#Cc1ccc(N(CC(N)=O)CC(F)(F)F)cc1C(F)(F)F` the figure was -12.9% (inactive).
For `CCN(CC)CCN1C(=O)CN=C(c2ccccc2F)c2cc(Cl)ccc21`, the “activity change, negative = inhibition” value is -3.1% [at 42.5 µM] (inactive).
Turning to `O.O.O.O=C([O-])[C@H]([O-])[C@@H]([O-])C(=O)[O-].O=C([O-])[C@H]([O-])[C@@H]([O-])C(=O)[O-].[K+].[K+].[Sb+3].[Sb+3]`, the “activity change, negative = inhibition” value was -89.2% (inactive).
